# Reference: ChEMBL document CHEMBL3988442, “University of Dundee, Small-Polar-MMV Screening Library” (2021)
# The whole screen tested about 69,000 compounds, of which about 1,000 (1.4%) showed an effect of 50% or more. For the sample, strong results were picked, then their nearest neighbours and some compounds at random.
# System: Leishmania donovani
# Test: Leishmania intramacrophage assay
# Assay type: functional, organism-based
# Parameters: scale not given: in the data most compounds retested in dose-response had high values
structure (smiles),measurement,setting,value
Cl.O=S(=O)(c1ccc(Cl)cc1)N1CCc2nc(C3CCNCC3)ncc2C1,Percent Effect,"30.3 µM, […]",-22.35%
O=S(=O)(c1ccccc1Cl)N1CCc2nc(C3CCNCC3)ncc2C1,Percent Effect,"30 µM, 30.03 µM",50.23%
Cc1ccc(S(=O)(=O)N2CCc3nc(C4CCNCC4)ncc3C2)cc1.Cl,Percent Effect,"30 µM, 30.03 µM",-1.201%
Cc1nc(C2CCCN2Cc2nc(C3CC3)no2)no1 (configuration not stated),Percent Effect,30 µM,21.89%
CCCN(CCC)C(=O)c1cc(CN2CCC(O)CC2)on1,Percent Effect,"30.3 µM, […]",36.24%
CCn1ncc(Cn2cc(Cl)c(N)n2)c1C,Percent Effect,"30.3 µM, […]",-8.997%
COc1ccnc(CNc2nc(C)nc3ccsc23)c1,Percent Effect,"30.3 µM, […]",56.7%
Cc1nc(NCc2noc(C3CCCO3)n2)c2sccc2n1 (configuration not stated),Percent Effect,"30.3 µM, […]",29.04%
COc1ccnc(CNc2nc(C)nc(C)c2C)c1,Percent Effect,"30.3 µM, […]",39.23%
CCc1csc(C2CCCN(C(=O)c3ccc4c(c3)OCO4)C2)n1 (configuration not stated),Percent Effect,"30.3 µM, […]",-18.73%
Cc1ccc(S(=O)(=O)N2CC(C)Oc3ncccc32)c(F)c1 (configuration not stated),Percent Effect,"30.3 µM, […]",21.87%
Cc1ccc(S(=O)(=O)N2CC(C)Oc3ncccc32)c(C)c1 (configuration not stated),Percent Effect,"30.3 µM, […]",55.69%
CC1CN(S(=O)(=O)c2ccc(F)cc2F)c2cccnc2O1 (configuration not stated),Percent Effect,"30.3 µM, […]",30.4%
CN(CC1(CO)CCC1)C(=O)c1cc(COc2ccccc2F)[nH]n1,Percent Effect,"30.3 µM, […]",-17.63%
COc1ccc2c(c1)CCCN(CC(=O)NCC1CCCO1)C2 (configuration not stated),Percent Effect,"30.3 µM, […]",55.19%
COc1ccc2c(c1)CN(CC(=O)NC1CCCC1)CC2,Percent Effect,"30.3 µM, […]",-7.68%
COc1ccc2c(c1)CCCN(C(=O)NCC1CCCO1)C2 (configuration not stated),Percent Effect,"30.3 µM, […]",6.687%
CC(=O)NC(C)C(=O)N(Cc1ccc(C)c(C)c1)C1CC1 (configuration not stated),Percent Effect,"30.3 µM, […]",-3.591%
COc1ccccc1-c1ncc(CN2C[C@H](O)[C@@H](N3CCCC3)C2)s1,Percent Effect,"30.3 µM, […]",4.457%
COc1ccccc1-c1ncc(CN2C[C@@H](N(C)C)[C@H](C(C)C)C2)s1,Percent Effect,"30.3 µM, […]",52.36%
COc1ccccc1-c1ncc(CN2CCCC[C@H](N(C)C)C2)s1,Percent Effect,"30.3 µM, […]",36.23%
CNC(=O)CN1CC[C@H]2CN(C(=O)c3ccc(C)cc3)C[C@H]2C1.O=C(O)C(F)(F)F,Percent Effect,"30.3 µM, […]",2.501%
CCN1CCn2c(C)cnc2C12CCN(C(=O)N(C)C)CC2.O=C(O)C(F)(F)F.O=C(O)C(F)(F)F,Percent Effect,"30.3 µM, […]",6.426%
CC(C)c1cc(C(=O)N2CCOCC2CC(=O)c2ccco2)nn1C (configuration not stated),Percent Effect,"30.3 µM, […]",-24.4%
Cc1nn(-c2ccccc2Cl)c(C)c1CCC(=O)O,Percent Effect,"30.3 µM, […]",-26.02%
NCC(c1ccc(Cl)cc1)N1CCc2sccc2C1 (configuration not stated),Percent Effect,"30.3 µM, […]",40.17%
NCC(c1ccccc1)N1CCc2sccc2C1 (configuration not stated),Percent Effect,"30 µM, 30.03 µM",28.55%
CC(C)c1ccc(C(CN)N2CCc3sccc3C2)cc1 (configuration not stated),Percent Effect,"30.3 µM, […]",82.67%
O=C(NCCSC1CCCC1)c1ccc(F)cc1F,Percent Effect,"30.3 µM, […]",24.13%
COc1ccccc1N1CCN(C(=O)Cn2nc(C)c(Cl)c2C)CC1,Percent Effect,"30.3 µM, […]",31.83%
c1ccc2oc(CCCN3CCCC(Cn4cncn4)C3)nc2c1 (configuration not stated),Percent Effect,30 µM,8.044%
Cc1cc(C(=O)N2C[C@H]3CC[C@@H]2CN(Cc2ccccn2)C3)nc(C)n1,Percent Effect,"30.3 µM, […]",16.91%
CC(=O)Nc1ccc(CNCC(O)c2ccc(Cl)cc2)cc1 (configuration not stated),Percent Effect,"30.3 µM, […]",-0.7096%
CC(C)Nc1ncnc2c1CCN(c1cc(C(F)(F)F)ncn1)CC2,Percent Effect,"30.3 µM, […]",9.513%
CCN(C(=O)NCc1ccc(C)cc1OC)C(C)c1cccnc1 (configuration not stated),Percent Effect,"30.3 µM, […]",51.84%
CCN(C(=O)NCc1ccccc1OC(F)F)C(C)c1cccnc1 (configuration not stated),Percent Effect,"30.3 µM, […]",43.41%
CCOc1ccccc1CNC(=O)N(CC)C(C)c1cccnc1 (configuration not stated),Percent Effect,"30.3 µM, […]",14.76%
Cc1ccc2c(n1)N(CC1CC1)CCN(Cc1cnn(C)c1)C2,Percent Effect,"30.3 µM, […]",26.83%
Cc1ccc2c(n1)N(Cc1cccnc1)CCN(C(=O)C1CC=CC1)C2,Percent Effect,"30.3 µM, […]",-19.75%
Cc1ccc2c(n1)N(Cc1cccnc1)CCN(Cc1cnn(C)c1)C2,Percent Effect,"30.3 µM, […]",76.22%
Cc1nn(C)c(Cl)c1C1CCCN1C(=O)c1nccnc1N (configuration not stated),Percent Effect,"30 µM, 30.03 µM",1.892%
CC(NC(=O)NCCCn1cncn1)c1ccccc1Cl (configuration not stated),Percent Effect,"30 µM, 30.03 µM",-19.77%
O=C(O)Cc1cnc(-c2c(Cl)cccc2Cl)s1,Percent Effect,"30.3 µM, […]",39.96%
Cc1noc([C@H]2C[C@H]3OCC[C@H]3N(Cc3ccc(F)cc3)C2)n1.O=C(O)C(F)(F)F,Percent Effect,"30.3 µM, […]",51.58%
Cc1noc([C@H]2C[C@H]3OCC[C@H]3N(Cc3ccc4c(c3)OCO4)C2)n1.O=C(O)C(F)(F)F,Percent Effect,"30 µM, 30.03 µM",25.3%
CCc1ccc(CN2C[C@@H](c3nc(C)no3)C[C@H]3OCC[C@H]32)o1.O=C(O)C(F)(F)F,Percent Effect,"30.3 µM, […]",-6.961%
Cc1cccnc1NC(=O)c1ccc(F)c(S(=O)(=O)NC2CC2)c1,Percent Effect,"30.3 µM, […]",2.163%
CC(=O)Nc1ncc(S(=O)(=O)Nc2cccc(O)c2)s1,Percent Effect,"30.3 µM, […]",53.03%
CC(=O)Nc1ncc(S(=O)(=O)Nc2cccc(C)c2)s1,Percent Effect,"30.3 µM, […]",11.84%
CC(=O)Nc1ncc(S(=O)(=O)Nc2cccc(F)c2)s1,Percent Effect,"30.3 µM, […]",-21.07%
CN(C)C(=O)COC[C@@H]1CC[C@H]2[C@H](CCN2c2ncccn2)O1.O=C(O)C(F)(F)F,Percent Effect,"30.3 µM, […]",37.88%
Cc1cnc(N2CC[C@@H]3OC(COCC(=O)N(C)C)CC[C@@H]32)nc1.O=C(O)C(F)(F)F (some centres not stated),Percent Effect,"30.3 µM, […]",4.675%
